High-throughput results deposited in PubChem BioAssay by National Center for Advancing Translational Sciences (NCATS).
This is a sample that favours compounds with a hit; in the whole collection about 15% have one here.
HCMV inh: qHTS Assay for inhibitors of the human cytomegalovirus (HCMV); HFF cells, HCMV-luciferase reporter, 72 h; hits give low values; activity change, negative = inhibition, % at 57.5 µM; 410,000 tested, 4.5% active; AID 1259415, 2018; in the data active = activity change below about -60%; inconclusive = no clear call, values can overlap the other calls; inactive = above about -39%
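After 16 h attachment at 37C, HFF cells received test compound and HCMV-luciferase (1 PFU/cell); reporter luminescence read 72 h later, data normalized against buffer-only and known inhibitor Salinomycin.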
Pf growth 48h: Primary qHTS for delayed death inhibitors of the malarial parasite plastid, 48 hour incubation | P. falciparum luciferase growth in erythrocytes, 48 h | Potency, µM (series often up to 28.7 µM), most hits filed as inhibitors | 310,000 tested, 5.9% active | AID 504832, 2011
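Parasite viability was followed by luminescence of a genomically integrated firefly luciferase. Cultures held 0.1% parasitemia at 2% hematocrit (final), incubated under 5% CO2 at 37 C.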
SARS PLP yeast: qHTS of Yeast-based Assay for SARS-CoV PLP; 330,000 tested, 0.19% active; S. cerevisiae expressing SARS-CoV PLpro, growth rescue; Potency, µM (highest dose often 32.9 µM), most hits filed as activators; calls by dose curve; also: nearly all actives have a fitted effect of over 55% in size
Pf growth 96h: Primary qHTS for delayed death inhibitors of the malarial parasite plastid, 96 hour incubation; P. falciparum luciferase reporter growth, 96 h; Potency, µM (doses to about 28.7 µM), actives largely listed as inhibitors; 320,000 tested, 6.9% active
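Delayed-death screen, second-generation endpoint: infected erythrocytes, 2% hematocrit, 0.05% parasitemia final; 96 hours at 37 C, 5% CO2; luciferase detection reagent; luminescence decrease equals reduced growth.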
HCV inh: qHTS Assay for Inhibitors of Hepatitis C Virus (HCV) | 340,000 tested, 3.4% active | Potency, µM (top dose mostly 41.8 µM), most hits filed as inhibitors | Huh7.5.1 HCVcc-Cre infection, luciferase reporter, 44 h
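Infectious HCV cell culture screen: compound-treated cells (1,000/well, pre-plated 4 h) are infected with HCVcc-Cre at roughly 0.5 moi and grown 44 h. Infection is quantified by luciferase signal after 15 min substrate incubation at room temperature.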
Sm TGR inh: qHTS Assay for the Inhibitors of Schistosoma Mansoni Peroxiredoxins. Schistosoma mansoni thioredoxin glutathione reductase (TGR), Q962Y6. purified TGR, DTNB reduction, TNB absorbance 405 nm. Potency, µM (series often up to 114 µM), actives largely listed as inhibitors. 360,000 tested, 3% active; also: nearly all actives have a fitted effect of over 60% in size
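TGR 20 nM + NADPH 100 uM (dispensed conc.), cpd preinc 15 min RT; start with NADPH (500 uM addition) then DTNB (15 mM addition). Kinetic TNB absorbance, 405 nm filter. Four-parameter Hill fit across titration.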
Of the large screens only hits and unclear results are named; the others gave an inactive call; ! = not active in a repeat. Unless noted, calls follow the shape of the dose curve; as a rule, active = well fitted curve in the direction sought with a large enough effect; inconclusive = small, poorly fitted or top-dose-only effect, or another doubt; inactive = no such curve, though single readings can be large; an effect the other way counts as inactive or inconclusive.

CCOc1ccc(S(=O)(=O)N2CCC(C(=O)NCc3ccccc3CN3CCCC3)CC2)cc1	HCMV inh inconclusive, Pf growth 48h 9.3µM, Pf growth 96h 13µM
CCC(C)c1ccccc1N1CC(C(=O)Nc2ccc(C)c(S(=O)(=O)N3CCOCC3)c2)CC1=O (stereo unspecified)	Pf growth 48h 13.1µM, Pf growth 96h inconclusive
CCCC(C(=O)Nc1ccc(S(=O)(=O)N2CCOCC2)cc1)c1ccccc1 (stereo unspecified)	Pf growth 48h 13.1µM, Pf growth 96h 9.28µM
COc1ccc([C@@H]2[C@@H]3C(=O)N(C(C)(C)C)C(=O)[C@@H]3[C@]3(Cc4ccccc4)C(=O)N(c4ccc(Br)cc4)C(=O)N23)cc1	Pf growth 48h 4.1µM, Pf growth 96h 5.2µM (no result: HCMV inh)
CCn1c(CSc2ncccn2)nnc1SCC(=O)N1CCc2ccccc21	Pf growth 48h inconclusive, Pf growth 96h 4.65µM
Cc1nc(N2CCN(S(=O)(=O)c3ccccc3C#N)CC2)c2c(-c3cccs3)csc2n1	Pf growth 48h inconclusive, Pf growth 96h inconclusive, HCV inh 10µM
Cc1ccc(S(=O)(=O)N(C)C[C@@H]2Oc3ccc(NS(C)(=O)=O)cc3CC(=O)N([C@H](C)CO)C[C@@H]2C)cc1	HCV inh 2.8µM (no result: Pf growth 48h, Pf growth 96h, Sm TGR inh)
CCOC(=O)Nc1ccc(C(=O)/C=C/c2ccccc2)cc1	Pf growth 96h inconclusive
C#CCOCCOCCOCCNc1nc(N2CCN(C(=O)CCCCCCCCCCNC(=O)[C@H](CCCCN)n3cc(CCO)nn3)CC2)nc(N2CCN(C(=O)CCCCCCCCCCNC(=O)[C@@H]([C@H](C)O)n3cc(C)nn3)CC2)n1	Pf growth 48h 0.294µM, Pf growth 96h inconclusive, Sm TGR inh 17.8µM (no result: HCMV inh)
CC(C)c1ccc2oc(-c3cc(NC(=O)c4cccnc4)ccc3Cl)nc2c1	none (no result: Pf growth 48h, SARS PLP yeast, Pf growth 96h, HCV inh)
COc1cc(/C=N/Nc2ccc(Cl)nn2)cc(OC)c1O	Pf growth 96h inconclusive
O=[N+]([O-])c1ccc(Sc2ncccn2)c([N+](=O)[O-])c1	HCMV inh -97, Pf growth 48h 13µM, Pf growth 96h 3.3µM, HCV inh inconclusive, Sm TGR inh 10µM
Cc1cccc(NC(=O)C2CC(=O)n3cnnc3S2)c1 (stereo unspecified)	Sm TGR inh 0.4µM (no result: Pf growth 96h)
Cn1c(Cn2c(=O)sc3ccccc32)nnc1SCC(=O)N1CCc2ccccc21	Pf growth 96h 5.22µM
Cn1c(SCC(=O)Nc2ccc(F)cc2)nc2c(c1=O)SCC2	HCV inh inconclusive
CCN1CCN(c2cc(N3CCc4ccccc4C3)c(F)cc2[N+](=O)[O-])CC1	Pf growth 48h inconclusive, HCV inh 4.47µM
CN1CC[C@H](CN2c3ccccc3Sc3ccccc32)C1	Pf growth 48h 3.8µM, Pf growth 96h 4.8µM (no result: HCMV inh, SARS PLP yeast, HCV inh, Sm TGR inh)
CC(C)c1c(O)ccc2c1CC[C@H]1C(C)(C)CCC[C@]21C	HCV inh 2µM (no result: Pf growth 48h, SARS PLP yeast, Pf growth 96h, Sm TGR inh)
COc1ccc(CCNC(=O)c2noc(C)c2[N+](=O)[O-])cc1OC	Sm TGR inh 35µM
C#CCOCCOCCOCCNc1nc(N2CCN(C(=O)CCCCCCCCCCNC(=O)[C@H](CCCCN)n3cc(CCO)nn3)CC2)nc(N2CCN(C(=O)CCCCCCCCCCNC(=O)[C@H](CCCCN)n3cc(CCO)nn3)CC2)n1	Pf growth 48h 4.15µM, Pf growth 96h 7.38µM, Sm TGR inh 35.5µM (no result: HCMV inh)
CNC(=O)C1CCC(Cn2c(=O)c3sccc3n(Cc3ccccc3)c2=O)CC1 (stereo unspecified)	none (no result: Pf growth 48h, SARS PLP yeast, Pf growth 96h, HCV inh)
COc1ccc(/C=C/C(=O)OCC(=O)c2ccc3c(c2)NC(=O)CO3)cc1	none
CC(=O)N1CCCc2cc(S(=O)(=O)N3CCCC(C(=O)N4CCN(c5ccccc5F)CC4)C3)ccc21 (stereo unspecified)	HCMV inh inconclusive (no result: Pf growth 48h, SARS PLP yeast, Pf growth 96h, HCV inh)
COC(=O)CCCC(=O)N(C)CC1CCCN(CCc2ccccc2C)C1 (stereo unspecified)	none (no result: Pf growth 48h, SARS PLP yeast, Pf growth 96h, Sm TGR inh)
c1cc(Nc2ncnc3sccc23)cc(-c2nnc3n2CCCCC3)c1	Pf growth 48h inconclusive, Pf growth 96h inconclusive, HCV inh 10µM
CCCN1CCN(C(=O)C2CCN(S(=O)(=O)c3c(C)noc3/C=C/c3ccc(C)cc3)CC2)CC1	Pf growth 48h inconclusive, SARS PLP yeast inconclusive, Pf growth 96h inconclusive, HCV inh inconclusive
CC1CCN(C(=O)c2nc[nH]c2C(=O)N2CCC(C)CC2)CC1	none
COc1ccc(COCC(O)CN2CCC(CN3C(=O)c4cccc5cccc(c45)C3=O)CC2)cc1OC (stereo unspecified)	Pf growth 48h inconclusive, Pf growth 96h 11.7µM, HCV inh inconclusive
c1coc(CNc2nc3ccccc3s2)c1	none
COc1ccc(CCNC(=O)CCCn2c(=O)c3ccccc3n(Cc3c(C)cc(C)cc3C)c2=O)cc1OC	none (no result: Pf growth 48h, SARS PLP yeast, Pf growth 96h, HCV inh)
CCN(CC)S(=O)(=O)c1cc(NC(=O)Cc2ccsc2)ccc1C	Pf growth 48h inconclusive, Pf growth 96h inconclusive, HCV inh 12.6µM
COc1ccc(NC(=O)CSc2nnc(CNC(=O)COc3ccc(Cl)cc3)o2)c(OC)c1	Pf growth 48h 13.1µM, Pf growth 96h 9.28µM
O=C(CSc1nc2c([nH]c3ccccc32)c(=O)n1-c1ccccc1)Nc1cccc(C(F)(F)F)c1	HCMV inh inconclusive (no result: Pf growth 48h, SARS PLP yeast, Pf growth 96h, HCV inh)
O=C1CCCCCN1C(=O)c1cccc(C(=O)N2CCCCCC2=O)c1	none (no result: Pf growth 96h)
C=C1C(=O)O[C@@H]2C[C@@H](C)[C@@H]3C=CC(=O)[C@@]3(C)[C@@H](OC(=O)CC(=O)O[C@H]3[C@@H]4C(=C)C(=O)O[C@@H]4C[C@@H](C)[C@@H]4C=CC(=O)[C@]43C)[C@H]12	HCMV inh -98.0, Pf growth 48h 1.04µM, Pf growth 96h 1.31µM, HCV inh 1.12µM, Sm TGR inh 1.12µM
